Sampled rows, rich in hits. Any-hit rate of the full collection: about 19%.
HT1080 IDH1KD tx = kills HT-1080 cells with IDH1 knockdown; actives 2% (n = 360,000); HT-1080 IDH1 knockdown viability, ATP luminescence, 48 h; Potency, µM (highest dose often 46.1 µM), for inactives: top-dose activity, negative = toxicity, hits mostly cytotoxic; AID 686971;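 further: potency means the concentration at half of the fitted maximal effect; 0% = DMSO wells and -100% = cell-free medium wells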
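CellTiter-Glo luminescence after 48 h compound exposure at 37 degrees C of IDH1-knockdown HT-1080 cells in 5% FBS RPMI. %Activity scaled between DMSO wells and cell-free media wells, with curves fitted and assigned curve classes.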
IL-1B inflam inh = inflammasome signaling inhibition, IL-1 beta readout. THP-1 LPS/ATP IL-1B secretion, AlphaLISA, 16 h; stronger effect = lower value. activity change, % at 57.5 µM. actives 4.7% (n = 360,000). AID 743279; in the data active means activity change below about -50%; inconclusive means mostly about -30% to -49%
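THP-1 cells pretreated 1 hr with compounds (up to 57.5 uM final), then stimulated with LPS (250 ng/mL final) plus ATP (1.25 mM final); secreted IL-1B measured by AlphaLISA after 16 hr, decreased signal indicating inhibition.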
DT40 TDP1 CPT = growth inhibition of DT40 Tdp1-/-;hTDP1 cells with camptothecin (screen for TDP1 inhibitors); Potency, µM (titrated, usually from 46.2 µM), for the others: at the top dose activity change, negative = growth inhibition, hits mostly inhibitors; actives 12% (n = 420,000); AID 686979; chicken DT40 Tdp1-/-;hTDP1 cells + 20 nM CPT, ATP luminescence, 48 h; further: potency means the concentration at half of the fitted maximal effect; nearly all actives have a fitted effect of over 55% in size
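Cell growth measured by CellTiter-Glo luminescence after a minimum 48 h, 37 C compound exposure with 20 nM CPT in Tdp1-knockout DT40 cells stably expressing hTDP1, seeded 400/well; qHTS titration format.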
TDP1 cell noCPT = qHTS for Inhibitors of human tyrosyl-DNA phosphodiesterase 1 (TDP1): qHTS in cells in absence of CPT; DT40 Tdp1-/- hTDP1 cells, no CPT, ATP luminescence, 48 h; Potency, µM (highest dose often 46.2 µM), for the others: top-dose activity change, negative = growth inhibition, hits mostly inhibitors; AID 686978, 2013; actives 15% (n = 420,000); further: potency means the concentration at half of the fitted maximal effect; nearly all actives have a fitted effect of over 55% in size
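Readout: luminescence from CellTiter-Glo after 30 min in the dark at RT. Cells: DT40 Tdp1-/- with stable hTDP1, 400/well. Exposure: compounds alone, ≥48 hr, 37 °C.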
HT1080NT lethal = kills 2HG-producing HT-1080-NT fibrosarcoma cells. HT-1080-NT fibrosarcoma viability, CellTiter-Glo ATP luminescence, 48 h. Potency, µM (titrated, usually from 46.1 µM), for inactives: at the top dose activity, negative = less viability, hits mostly cytotoxic. actives 1.6% (n = 360,000). AID 686970;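 further: NT is the 2HG producing partner of a matched IDH1 knockdown line; potency means the concentration at half of the fitted maximal effect; 0% = DMSO-treated cells and -100% = media-only wells without cells; nearly all actives have a fitted effect of over 55% in size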
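750 cells/well, RPMI + 5% FBS; 2 h settle, compound pin-transfer, 48 h at 37 degrees C. CellTiter-Glo 10 min RT, luminescence. Normalized to DMSO and media-only wells.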
* = called active by the depositor; ? = inconclusive; / = no result given; ! = not active in a repeat. Unless noted, the call rests on the fitted dose curve; in most records, active means well fitted curve in the direction sought with a large enough effect; inconclusive means small, poorly fitted or top-dose-only effect, or another doubt; inactive means no such curve, though single readings can be large; an effect the other way counts as inactive or inconclusive. Unless noted, on the % scale 0 is the no-effect control and ±100 the full control effect.

SMILES | HT1080 IDH1KD tx | IL-1B inflam inh | DT40 TDP1 CPT | TDP1 cell noCPT | HT1080NT lethal
COC(=O)C1=C(c2ccc(-c3ccccc3)c(F)c2)C[C@@H]2CC[C@H]1N2C(=O)NC1Cc2ccccc2C1 | -13% | -6 | ? | ? | -9%
CCCCCCOc1ccc(CN2CCN(CCO)CC2)cc1 | ? | ? | 16µM* | 21µM* | ?
CCCNC(=O)N1[C@H]2CC[C@@H]1C(C(=O)OC)=C(c1c(C)noc1C)C2 | 11% | 28 | 9% | 8% | 9%
CCOC(=O)c1cc(-c2ccccc2)n(CCCC(=O)Nc2ccc(C)c(C)c2)c1C | / | / | 16µM* | 3.7µM* | /
Cc1ccsc1/C=C1\C(=O)NC(=S)N(C)C1=O | -2% | -94* | 5.8µM* | 3.3µM* | 0%
O=C1NCN(c2ccccc2)C12CCN(C(c1nnnn1Cc1ccccc1)C1CC1)CC2 (stereo not drawn) | -23% | -12 | ? | 21µM* | -2%
O=C1CCCN1CC#CCN1CCCC1 | 4% | -25 | -9% | 0% | -3%
CN(C)C(=O)Oc1ccc(Br)cc1C(=O)Nc1ccc(F)c(Cl)c1 | ? | -59* | 23µM* | 23µM* | ?
COc1ccc(NC(=O)c2cn(CCC#N)nc2-c2cccc(Br)c2)cc1 | -3% | -14 | -12% | -28% | 2%
CCCCN1CC(COCc2ccccc2)Oc2cccc(Oc3ccc(C(C)C)cc3)c2S1(=O)=O (stereo not drawn) | 0% | 27 | 10µM* | 5.2µM* | -1%
CN1CCN(c2cc3c(cc2F)c(=O)c(C(=O)O)cn3-c2ccc(F)cc2)CC1 | / | / | 11µM* | 24µM* | /
Cc1cccc(N2C(=O)NC(=O)/C(=C/c3ccc([N+](=O)[O-])o3)C2=O)c1 | -5% | -1 | ? | ? | -1%
COc1ccc(-c2nc3ccccc3c(=O)n2-c2nccs2)cc1 | 0% | 0 | ? | ? | -3%
CCCCn1c(=O)c(C(=O)Nc2ccccc2)c(O)c2ccccc21 | 14% | 17 | 3.7µM* | 4.1µM* | 9%
c1ccc(C2(N3CCCC3)CCCCC2)cc1 | / | / | ? | 19µM* | /
C[C@]12CC[C@H](O)C[C@H]1CC[C@@H]1[C@@H]2C[C@@H](O)[C@]2(C)[C@@H](C3=CC(=O)OC3)CC[C@]12O | 0.82µM* | -66* | -13% | ? | 2.1µM*
Cc1ccc(-n2c(/C=C/c3ccccn3)nc3ccccc3c2=O)cc1 | 9% | -19 | ? | ? | 0%
OCC1OC(n2cnc3cc(Cl)c(Cl)cc32)C(O)C1O (stereo not drawn) | ? | ? | 15µM*! | ? | ?
Cc1ccc(NC(=O)N(Cc2ccc3c(c2)OCO3)C2CCN(Cc3ccccc3)CC2)cc1Cl | / | / | 4.6µM* | 15µM* | /
O=C1NC(=O)N(c2ccccc2F)C(=O)/C1=C/c1ccc(Oc2ccc([N+](=O)[O-])cn2)cc1 | 18% | 0 | -1% | 12% | 20%
Oc1c(Cl)cccc1Cc1cc(Cl)cc(Cl)c1O | ? | ? | ? | 21µM* | ?
CC12Nc3ccccc3C(=O)N1Cc1cnnn1-c1ccccc12 (stereo not drawn) | -1% | 21 | 0% | -6% | 23%
CCS(=O)CCSP(=O)(OC)OC (stereo not drawn) | / | / | 12% | -5% | /
Cc1nc2ccccc2c(=O)n1-c1c(Cl)cccc1Cl | -15% | 52 | 23µM* | 18µM* | -19%
CN1C(=O)NC(=O)/C(=C\C=C\c2ccccc2[N+](=O)[O-])C1=O | 12µM* | -98* | ? | 5.8µM* | ?
COc1ccc(C=O)cc1O | 17% | 34 | 10% | -13% | 28%

Source: PubChem BioAssay
